Reference: PubChem BioAssay AID588519 (ICCB-Longwood Screening Facility, Harvard Medical School, 2011)
Out of some 150,000 compounds screened, about 1,000 (0.67%) were called active. Rule as the data show it: active = % elongation below about 90%; inactive = the rest, inconclusive results apart. Shown is part of a subset that was picked to be rich in actives.

Target: Genome polyprotein (Poliovirus type 1 (strain Mahoney)) (UniProt P03300)
Assay: inhibitors of poliovirus polymerase RNA elongation – biochemical, fluorescence polarization, total intensity, primary screen (AID 588519); as to z-score: compound at 16.7 µg/mL
Details: stronger effect = lower value; for % elongation: compound at 16.7 µg/mL; for z-score: measured here: FP z-score
[1] = measured here: total intensity read-out

Sequence of Genome polyprotein (Poliovirus type 1 (strain Mahoney)) (P03300 1749-2209 limits assumed): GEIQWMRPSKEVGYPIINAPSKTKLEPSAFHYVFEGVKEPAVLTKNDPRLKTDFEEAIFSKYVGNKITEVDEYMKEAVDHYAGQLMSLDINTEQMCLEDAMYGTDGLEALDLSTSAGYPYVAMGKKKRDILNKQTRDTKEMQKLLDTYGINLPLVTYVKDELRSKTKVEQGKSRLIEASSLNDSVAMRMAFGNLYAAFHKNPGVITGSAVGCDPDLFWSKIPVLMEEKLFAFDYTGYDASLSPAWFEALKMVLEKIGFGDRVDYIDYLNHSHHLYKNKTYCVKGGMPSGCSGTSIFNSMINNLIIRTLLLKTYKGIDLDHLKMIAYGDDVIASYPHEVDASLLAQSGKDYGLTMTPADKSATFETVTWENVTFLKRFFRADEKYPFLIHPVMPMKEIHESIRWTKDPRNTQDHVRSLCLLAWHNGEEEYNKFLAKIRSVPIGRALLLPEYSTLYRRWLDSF

Structure (SMILES) | % elongation | z-score | % elongation [1]
O=C(O)CN1C(=O)/C(=C2/OC(=O)c3ccccc32)SC1=S | 101% (inactive) | -0.1 | 99%
O=C(O)CSc1ccc(S(=O)(=O)N2CCCC2)cn1 | 105% (inactive) | 0.2 | 99%
CCOc1ccc(-c2ccc(NS(=O)(=O)c3ccccc3)cc2)nn1 | 102% (inactive) | 0.9 | 104%
CCC(=O)c1ccc(OCC(=O)NC2CCCCC2C)cc1 (stereo unspecified) | 101% (inactive) | -0.4 | 93%
N#Cc1c(/N=C/c2c(O)[nH]c(=O)[nH]c2=O)sc2c1CCC2 | 110% (inactive) | 1.2 | 130%
C/C(=N\c1ccccn1)C1=C(O)c2ccccc2C1=O | 98% (inactive) | -1 | 97%
COC(=O)c1c(NC(=O)C(C)Oc2ccc(Cl)c(C)c2)sc(C)c1C (stereo unspecified) | 109% (inactive) | 0.5 | 106%
Cc1ccc(O)c(NC(=O)c2cccs2)c1 | 99% (inactive) | -0.7 | 108%
COc1ccc(S(=O)(=O)N2CCC(C(=O)N3CCCC3)CC2)cc1OC | 99% (inactive) | -0.6 | 100%
C=CCN1CCN(C(c2ccc(C)cc2)c2nnnn2C2CCCC2)CC1 (stereo unspecified) | 103% (inactive) | 0.4 | 102%
CCSc1nnc(NC(=O)c2ccc(C)c(S(=O)(=O)N(CC)CC)c2)s1 | 100% (inactive) | -0.5 | 98%
CCn1c(=O)c(=O)n(CC)c2cc(N3CCCCC3)c(NC(=O)c3ccc(Cl)cc3)cc21 | 90% (active) | -4.3 | 85%
Cc1ccc(NC(=O)CC(=O)Nc2ccc(C)cc2)cc1 | 106% (inactive) | 0.3 | 102%
COC(=O)c1cc(N2CCNCC2)nc2ccccc12 | 88% (active) | -1.4 | 88%
CS(=O)(=O)C1=NSC2=NC(=O)/C(=C\c3ccco3)C(=N)N21 | 66% (active) | -10.9 | 23%
COc1ccc(C/C(C#N)=C/N2CCN(c3ccccc3F)CC2)cc1 | 102% (inactive) | 0.1 | 107%
Cc1ccc(NC(=O)COc2ccccc2O)cc1C | 103% (inactive) | 0.1 | 104%
CCOC(=O)c1c(N)sc2c1CC(C)(C)OC2 | 103% (inactive) | 0.4 | 106%
CCOc1ccccc1N(CC)C(=O)Nc1cn(C)c(=O)c2ccccc12 | 103% (inactive) | -0.7 | 104%
CC(=O)Nc1ccc(NC(=O)C(C)OC(=O)Cc2c[nH]c3ccccc23)cc1 (stereo unspecified) | 105% (inactive) | 0 | 108%
CNC(=O)c1sc(NCc2ccccc2OC)nc1C | 80% (active) | -3.1 | 89%

Structure (SMILES) | % elongation | z-score | % elongation [1]
CCOC(=O)C1(C(=O)OCC)C(c2ccccc2)CC(=O)CC1c1ccccc1 (stereo unspecified) | 99% (inactive) | -0.3 | 96%
O=C(CSc1ccccc1)c1ccccc1 | 79% (active) | -2.3 | 75%
CCOc1cc(C2C(C(=O)OC)=C(C)NC3=C2C(=O)c2ccccc23)ccc1O (stereo unspecified) | 112% (inactive) | 0.2 | 113%
C=CCSc1nnc(NC(=O)CCNS(=O)(=O)c2ccccc2)s1 | 103% (inactive) | 0.2 | 107%
CSc1nc(=O)n(Cc2ccccn2)c2c1CCC2 | 101% (inactive) | 0.1 | 104%
COc1ccccc1CNC(=O)CS(=O)(=O)c1cccc2nsnc12 | 105% (inactive) | -0.4 | 112%
O=C(COC(=O)c1cc(=O)[nH]c2ccccc12)NCc1ccco1 | 107% (inactive) | 0.6 | 101%
COC(=O)c1sc(C)cc1OC(=O)c1ccc(OC)cc1 | 99% (inactive) | -0.2 | 100%
CC(C)c1n[nH]c(=S)n1N | 62% (active) | -2.9 | 68%
O=C(Oc1ccc(Br)cc1)c1ccco1 | 101% (inactive) | -0.3 | 105%
CCOCCCNC(=O)c1c(NC(=O)Cc2coc3c(C)c(C)ccc23)sc2c1CCC2 | 116% (inactive) | 0.1 | 117%
Cc1cc(N2CCNCC2)nc(C)n1 | 102% (inactive) | 0.1 | 102%
COc1cc(C=Nc2c(C)n(C)n(-c3ccccc3)c2=O)ccc1OC(=O)c1ccco1 | 104% (inactive) | 0.5 | 102%
COc1cc(/C=N/NS(=O)(=O)c2cc(C)ccc2C)cc(OC)c1O | 104% (inactive) | 0.3 | 124%
COC(=O)C1CCN(S(=O)(=O)c2ccc(Cl)cc2)CC1 | 103% (inactive) | 0.2 | 102%
O=c1c(Cl)c(Cl)cnn1-c1nc2ccccc2[nH]1 | 48% (active) | -5.8 | 58%
CCOC(=O)c1cnc2c(C)c(C)ccc2c1NCCCN(C)C | 69% (active) | -5 | 53%
CC1CC(C)CN(C(=O)C(C)Sc2nnnn2-c2ccc(Cl)cc2)C1 (stereo unspecified) | 98% (inactive) | -0.5 | 99%
O=C(NNc1ncnc2ccccc12)c1ccncc1 | 106% (inactive) | 0.6 | 101%
CC1CC(C)CN(C(=O)COC(=O)c2ccc(C#N)cc2)C1 (stereo unspecified) | 101% (inactive) | -0.2 | 102%
C=CCn1ccc2c(OCC(=O)c3ccccc3)cccc2c1=O | 104% (inactive) | 0.6 | 101%
